Compound activity from PubChem.
Shown are actives, neighbours in structure and some others; about 2.5% of the full set was active somewhere.
sEH act: increases human soluble epoxide hydrolase activity; AID 717; P34913; activation, % at 2 µM; hit rate 0.04% among 91,000; purified human sEH enzymatic activity, activator screen; in the data active means activation above about 37%
Target sequence (P34913 whole entry, looked up): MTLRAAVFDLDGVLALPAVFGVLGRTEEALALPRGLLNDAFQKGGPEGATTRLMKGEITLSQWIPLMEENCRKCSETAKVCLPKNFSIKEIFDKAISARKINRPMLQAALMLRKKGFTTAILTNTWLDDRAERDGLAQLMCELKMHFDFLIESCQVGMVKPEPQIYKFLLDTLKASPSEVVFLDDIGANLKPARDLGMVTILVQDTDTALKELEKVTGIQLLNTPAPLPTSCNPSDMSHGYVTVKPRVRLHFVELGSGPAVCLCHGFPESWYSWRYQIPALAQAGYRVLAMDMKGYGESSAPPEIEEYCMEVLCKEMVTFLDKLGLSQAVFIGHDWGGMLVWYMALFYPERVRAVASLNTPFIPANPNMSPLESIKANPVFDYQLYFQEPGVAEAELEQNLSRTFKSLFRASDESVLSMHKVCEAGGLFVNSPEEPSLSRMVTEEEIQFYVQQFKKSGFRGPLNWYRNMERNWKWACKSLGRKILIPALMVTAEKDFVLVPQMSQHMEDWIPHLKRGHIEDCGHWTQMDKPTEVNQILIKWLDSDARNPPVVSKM
MRP1 act: MRP-1 activation | hit rate 0.61% among 140,000 | H69AR cells + doxorubicin, viability rescue, CellTiter-Glo | viability increase, % at 10 µM;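 active means viability gain under doxorubicin at or above a set limit, the compound median plus 3 SD, cut at about 4.7% in these data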;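 further: MRP-1 overexpressing cells given doxorubicin 25 µM after compound pretreatment; 18-22 h compound pretreatment then 72 h with doxorubicin before readout; 0% = doxorubicin-only wells and 100% = vehicle-treated cells without doxorubicin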
sdo1 growth: sdo1-depleted yeast growth rescue; S. cerevisiae sdo1-depleted JHY4D growth rescue, OD600 30 h; stronger effect = higher value; pdr5 snq2 efflux-pump mutant strain; z-score at 10 µM; hit rate 0.21% among 140,000; AID 817;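 active means z-score above 3 at both the 24 hr and the 30 hr optical density reads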;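 further: z-score against mean and SD of all compound wells on the same plate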
sEH inhibitor: soluble epoxide hydrolase (human) inhibition; P34913; recombinant human sEH enzymatic activity assay; inhibition, % at 2 µM; hit rate 0.34% among 91,000; in the data active means inhibition above about 80%
Measles CPE: protection of cells from measles virus. Measles virus-infected cells, CPE protection, absorbance. protection (pct of control), % at 4 µM. hit rate 1.5% among 140,000; in the data active means protection mostly above about 24%, no sharp cut-off; inactive means mostly below about 26%
MRP resist rev: MRP-mediated drug resistance reversal; H69AR cells + 2 uM doxorubicin, CellTiter-Glo, 72 h; differential viability (reversal), % at 10 µM; hit rate 0.04% among 85,000; AID 602;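 active means viability drop by adding the cancer drug above about 55%, with treated viability meeting a 40% cutoff, limit read from the data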;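 further: viability without doxorubicin minus viability with 2 µM doxorubicin for each compound; larger differential means the compound sensitizes cells more to doxorubicin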
SDO1 rescue DR: SDO1-depleted yeast growth rescue confirmation | shares compounds with sdo1 growth | S. cerevisiae JHY4D (SDO1-depleted) growth rescue, OD600, 30 h; stronger effect = higher value; efflux-deficient strain, SNQ2 and PDR5 mutated | OD recovery (concentration not given with the values) | hit rate 44% among 440;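 active means yeast growth recovered at 30 hours, either rising with dose fitted slope above 0.001 or with average optical density gain above 0.07, some results past the limit were not filed as active; inactive means growth falling with dose or no effect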;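 further: gain in OD600 from 0 h to 30 h averaged across all seven doses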
Active calls of the source: *; · = no result given.

SMILES	sEH act	MRP1 act	sdo1 growth	sEH inhibitor	Measles CPE	MRP resist rev	others
O=P(Nc1ccccc1)(Nc1ccccc1)Oc1cccc(Cl)c1	-1	-2	-0.73	2	3	·
CC(C)(C)n1c(O)c(C=Nc2ccc3c(c2)CCC3)c(=O)[nH]c1=O	5	3	-1.5	-4	15	·
O=c1[nH]c2ccccc2n1C1CCN(CCCC(c2ccc(F)cc2)c2ccc(F)cc2)CC1	·	-4	-1.7	·	4	0
O=C1CC(N2CCC(n3c(=O)[nH]c4ccccc43)CC2)C(=O)N1c1ccc(F)cc1 (stereo not given)	-12	6.2*	2	13	1	3
Cc1sc2c(c1C)C(c1ccc(C(C)(C)C)cc1)=NCC(=O)N2CC(=O)Nc1nccs1	-1	-3	-2.1	3	54*	·
CCOC(=O)c1ccc(N=Cc2c(O)n(-c3ccccc3F)c(=S)[nH]c2=O)cc1	·	-1	0.84	·	18	·
Cc1ccc(C)c(C2(O)CC(C)N(C)CC2C)c1 (stereo not given)	·	-2	0.74	·	9	10
CCS(=O)(=O)NCc1nnc2n1-c1ccc(Cl)cc1C(c1ccccc1)=NC2	·	-2	0.7	·	6	·
O=C(N/N=C/c1c(O)n(CCC2=CCCCC2)c(=O)[nH]c1=O)c1ccccc1	·	1	1	·	3	·
CCN(CC)CCOC(=O)c1ccc(N=Cc2c(O)[nH]c(=O)[nH]c2=O)cc1	-1	-3	0.73	2	60*	·
C[N+]1=C(/C=C/Nc2ccccc2)C(C)(C)c2ccccc21	·	-2	6.2*	·	7	·	SDO1 rescue DR=0.14*
COC(=O)C(O)(c1c(C)[nH]c2ccccc12)C(F)(F)F (stereo not given)	-3	-3	1.3	2	5	-23
CN(C(=O)Oc1cccc2cccnc12)c1ccccc1	-10	-3	0.6	7	18	·
CN(C(=O)Oc1ccc(Cl)c2cccnc12)c1ccccc1	·	2	0.35	·	31*	·
O=c1[nH]c(=S)n(-c2ccccc2)c(O)c1/C=N/N1CCOCC1	·	-3	1	·	22	·
COc1ccccc1N=Cc1c(O)n(C)c(=O)n(C)c1=O	27	-2	3.2*	-25	11	1	SDO1 rescue DR=0.083*
Nc1ccccc1N=Cc1c(O)n(CCC2=CCCCC2)c(=O)[nH]c1=O	-15	-6	7.4*	15	1	·	SDO1 rescue DR=0.059
CS(=O)(=O)NCc1nnc2n1-c1ccc(Cl)cc1C(c1ccccc1)=NC2	·	-1	-0.8	·	28*	·
